According to PubChem BioAssay (EPA / NIEHS):
Activity calls are given as the source filed them. Rule for the calls: active = hit-call score of the fitted dose curve at least 0.9, where 1 is the maximum; inactive = score below 0.9.

Experiments:
Details in all cases: mRNA level, 48 h; actives raise or lower the signal
[1] = read-out: Glutathione S-transferase M3 (GSTM3), GSTM3 (gene 2947); test: LTEA_HepaRG_GSTM3: Life Technologies and Expression Analysis (LTEA) Assay for Glutathione S-transferase M3 (GSTM3) using HepaRG (AID 2283501)
Method: (§1) LTEA_HepaRG is a cell based, multiplexed-readout assay that uses HepaRG, a human liver cell line, with measurements taken at 48 hours after chemical dosing on a 96-well plate.LTEA_HepaRG_GSTM3 is one of 102 assay component(s) measured in the LTEA HepaRG cell culture assay. It is a marker of Oxidative Stress.Data from the assay component LTEA_HepaRG_GSTM3 was analyzed into 1 endpoint. This assay endpoint, LTEA_HepaRG_GSTM3, was analyzed with bidirectional fitting relative to DMSO as the negative control and baseline of activity. Using a type of inducible reporter, measures of mRNA induction for gain or loss-of-signal activity can be used to understand regulation of transcription factor activity. To generalize the intended target to other relatable targets, this assay endpoint is annotated to the transferase intended target family, where the subfamily is alkyl and aryl transferase.
(§2) A total of 1060 chemcials from the ToxCast library were tested in eight-point concentration-response experiments. Cell culture and cytotoxicity assays were conducted at Thermo Fisher Scientific's Custom Services facility (Madison, WI). […] Fluidigm's 96.96 Dynamic ArrayTM (Fluidigm, Amsterdam, the Netherlands) technology was used for gene expression analyses by quantitative reverse transcription polymerase chain reaction (qRT-PCR, performed by Quintiles/Expression Analysis, Durham, NC)89. […]

[2] = read-out: Heat shock 70 kDa protein 1 (HSPA1A), gene 3303; test: LTEA_HepaRG_HSPA1A: Life Technologies and Expression Analysis (LTEA) Assay for Heat shock 70 kDa protein 1 (HSPA1A) using HepaRG (AID 2283502)
Summary of the method: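 Human HepaRG cells in serum-free induction medium were exposed in duplicate for 48 h to 8 half-log concentrations, highest 100 uM, in 0.5% DMSO. HSPA1A mRNA read by TaqMan qRT-PCR, normalized to ACTB, GAPDH, POLR2A, fitted bidirectionally against DMSO.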

[3] = read-out: Hypoxia-inducible factor 1-alpha (Homo sapiens) (UniProt Q16665); test: LTEA_HepaRG_HIF1A: Life Technologies and Expression Analysis (LTEA) Assay for Hypoxia-inducible factor 1 (HIF1A) Trancription factor using HepaRG (AID 2283503)
Summary of the method: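 Differentiated HepaRG cells in serum-free induction medium exposed 48 h, in duplicate, to 8-point half-log series from 100 uM in 0.5% DMSO. HIF1A mRNA measured by TaqMan qRT-PCR, normalized to ACTB/GAPDH/POLR2A, fitted bidirectionally versus DMSO.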

[4] = read-out: 3-Hydroxy-3-Methylglutaryl-CoA Synthase 2 (HMGCS2), HMGCS2 (gene 3158); test: LTEA_HepaRG_HMGCS2: Life Technologies and Expression Analysis (LTEA) Assay for 3-Hydroxy-3-Methylglutaryl-CoA Synthase 2 (HMGCS2) using HepaRG (AID 2283504)
Method: as §1, with “plate.LTEA_HepaRG_HMGCS2” for “plate.LTEA_HepaRG_GSTM3”, “Steatosis.Data” for “Oxidative Stress.Data”, “LTEA_HepaRG_HMGCS2” for “LTEA_HepaRG_GSTM3”, “LTEA_HepaRG_HMGCS2,” for “LTEA_HepaRG_GSTM3,”, “lyase” for “transferase”, “HMG-CoA synthase.” for “alkyl and aryl transferase.”
as §2

HGF (gene 3082) = test: LTEA_HepaRG_HGF: Life Technologies and Expression Analysis (LTEA) Assay for Hepatocyte Growth Facto (HGF) using HepaRG (AID 2283505)
Summary of the method: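 HGF transcript was quantified by TaqMan qRT-PCR against three housekeeping genes after 48 h treatment of HepaRG cells. Exposure ran in duplicate over eight half-log steps topping at 100 uM in 0.5% DMSO vehicle.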

[5] = read-out: Insulin Like Growth Factor 1 (IGF1), IGF1 (gene 3479); test: LTEA_HepaRG_IGF1: Life Technologies and Expression Analysis (LTEA) Assay for Insulin Like Growth Factor 1 (IGF1) using HepaRG (AID 2283506)
Summary of the method: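 Differentiated HepaRG cells in serum-free induction medium, exposed 48 h in duplicate to 8 half-log concentrations up to 100 uM in 0.5% DMSO. IGF1 mRNA by Fluidigm qRT-PCR, normalised to ACTB, GAPDH and POLR2A.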

[6] = read-out: Intercellular Adhesion Molecule 1 (ICAM1), ICAM1 (gene 3383); test: LTEA_HepaRG_ICAM1: Life Technologies and Expression Analysis (LTEA) Assay for Intercellular Adhesion Molecule 1 (ICAM1) using HepaRG (AID 2283507)
Summary of the method: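 ICAM1 transcript levels measured by qRT-PCR, normalized to three housekeeping genes (ACTB, GAPDH, POLR2A), after 48 h chemical exposure of HepaRG cells. Duplicate eight-point half-log series from 100 uM in 0.5% DMSO; gain or loss fitted against vehicle.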

[7] = read-out: Insulin-like growth factor-binding protein 1 (IGFBP1), IGFBP1 (gene 3484); test: LTEA_HepaRG_IGFBP1: Life Technologies and Expression Analysis (LTEA) Assay for Insulin-like growth factor-binding protein 1 (IGFBP1) using HepaRG (AID 2283508)
Summary of the method: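 Read-out is qRT-PCR transcript level normalized to three housekeeping genes, fitted in both directions against 0.5% DMSO. Differentiated HepaRG cells received eight half-log concentrations (top 100 uM) in duplicate for 48 h in serum-free induction medium.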

[8] = read-out: Interleukin 6 (IL6), IL6 (gene 3569); test: LTEA_HepaRG_IL6: Life Technologies and Expression Analysis (LTEA) Assay for Interleukin 6 (IL6) using HepaRG (AID 2283509)
Summary of the method: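 HepaRG, ~100,000 cells/well, 48 h pre-culture; serum-free induction medium; cmpd 8-pt half-log from 100 uM, 0.5% DMSO, duplicate, 48 h. Lysis in RLT, TaqMan qRT-PCR; gain or loss vs DMSO.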

[9] = read-out: Interleukin 6 Receptor (IL6R), IL6R (gene 3570); test: LTEA_HepaRG_IL6R: Life Technologies and Expression Analysis (LTEA) Assay for Interleukin 6 Receptor (IL6R) using HepaRG (AID 2283510)
Summary of the method: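 Differentiated HepaRG cells, plated 48 h, then exposed in duplicate for 48 h in serum-free induction medium to 8 half-log concentrations (top 100 uM, 0.5% DMSO). IL6R mRNA measured by TaqMan qRT-PCR, normalized to ACTB/GAPDH/POLR2A; bidirectional fit vs DMSO.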

Measured: outcome

Hypoxia-inducible factor 1-alpha (Homo sapiens), sequence (Q16665 whole entry, looked up): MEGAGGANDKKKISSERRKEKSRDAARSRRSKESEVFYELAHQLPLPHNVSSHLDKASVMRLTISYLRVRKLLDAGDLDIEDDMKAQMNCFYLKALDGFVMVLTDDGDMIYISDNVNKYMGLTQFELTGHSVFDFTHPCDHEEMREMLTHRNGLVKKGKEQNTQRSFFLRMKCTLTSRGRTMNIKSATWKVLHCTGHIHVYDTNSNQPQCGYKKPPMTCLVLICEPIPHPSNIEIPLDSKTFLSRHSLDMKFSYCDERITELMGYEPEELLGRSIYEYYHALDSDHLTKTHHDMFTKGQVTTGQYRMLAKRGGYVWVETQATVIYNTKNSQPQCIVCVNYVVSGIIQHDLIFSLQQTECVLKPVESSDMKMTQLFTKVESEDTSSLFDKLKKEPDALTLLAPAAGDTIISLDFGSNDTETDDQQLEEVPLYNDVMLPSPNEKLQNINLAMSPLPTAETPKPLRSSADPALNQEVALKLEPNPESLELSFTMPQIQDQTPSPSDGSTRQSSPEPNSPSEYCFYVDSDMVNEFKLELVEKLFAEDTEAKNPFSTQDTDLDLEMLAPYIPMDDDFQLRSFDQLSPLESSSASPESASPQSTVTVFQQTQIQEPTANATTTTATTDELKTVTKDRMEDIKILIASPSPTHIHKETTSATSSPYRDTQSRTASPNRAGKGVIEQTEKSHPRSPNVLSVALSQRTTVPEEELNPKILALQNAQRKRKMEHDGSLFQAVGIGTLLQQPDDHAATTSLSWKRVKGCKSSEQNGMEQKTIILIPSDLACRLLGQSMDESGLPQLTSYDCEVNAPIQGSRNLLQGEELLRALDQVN

O=C(O)c1ccc([N+](=O)[O-])cc1
inactive: [1] | [2] | [3] | [4] | HGF (gene 3082) | [5] | [6] | [7] | [8] | [9]
